From PubChem BioAssay (NCI)
Compounds without any hit were thinned out: in the full panel of roughly 79,000, 15% have a hit. Cut-off read from the data, not from the text of the source: active = growth inhibition above about 70%; inactive = the rest. Where a SMILES comes first, the peptide text is derived from it. The star is where a group is joined. Boc = CC(C)(C)OC(=O)*

Columns and labels:
[1] = NCI Yeast Anticancer Drug Screen. Data for the rad50 strain (AID 155);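 note: 0% = growth of vehicle-only cultures of the same strain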; settings: S. cerevisiae rad50 strain growth inhibition; at 50.0 µM; stronger effect = higher value
In short: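 Genetically altered yeast (DNA repair pathway); compound treatment; growth inhibition vs vehicle ctrl.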

[2] = NCI Yeast Anticancer Drug Screen. Data for the mec2-1 strain (AID 157); settings: S. cerevisiae mec2-1 strain, at 50.0 µM, stronger effect = higher value
In short: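 Test agents were screened against the mec2-1 yeast strain, with defined DNA repair or cell cycle alteration. Growth was scored as inhibition against vehicle-only controls.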

[3] = NCI Yeast Anticancer Drug Screen. Data for the sgs1 mgt1 strain (AID 161);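 note: 0% = growth of cultures given vehicle only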; settings: S. cerevisiae sgs1 mgt1 strain, at 50.0 µM, stronger effect = higher value
In short: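 Read-out: growth inhibition vs vehicle controls. Cells: mutant yeast strain deficient in DNA damage repair.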

[4] = NCI Yeast Anticancer Drug Screen. Data for the cln2 rad14 strain (AID 165);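 note: 0% = growth equal to vehicle treated cultures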; settings: S. cerevisiae cln2 rad14 strain, at 50.0 µM, stronger effect = higher value
In short: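 Growth of compound-exposed yeast (cln2 rad14 genotype) measured and expressed as inhibition relative to vehicle.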

[5] = NCI Yeast Anticancer Drug Screen. Data for the bub3 strain (AID 167); settings: S. cerevisiae bub3 mutant strain, at 50.0 µM, stronger effect = higher value
In short: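 Yeast carrying a defined mutation is treated with each compound, and growth is compared with that of vehicle-exposed cells to give inhibition.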

[6] = NCI Yeast Anticancer Drug Screen. Data for the mlh1 rad18 strain (AID 175); settings: S. cerevisiae mlh1 rad18 strain growth inhibition; at 50.0 µM; stronger effect = higher value
In short: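 In this whole-cell yeast screen, a strain with altered DNA damage repair is challenged with compound, and its growth is measured against matched vehicle-treated controls.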

Measured: growth inhibition

CN(Cc1cccc(Cl)c1)C(=O)NC(C)(C)C
inactive: [1] 2.85% | [2] -6.85% | [3] 15.8% | [4] 4.2% | [5] 14.6% | [6] 0.05%

CC(C)[O-].CC(C)[O-].O=c1cccccc1[O-].O=c1cccccc1[O-].[Ti+4]
inactive: [1] -13.2% | [2] 0.9% | [3] 14.2% | [4] 10.8% | [5] -1.5% | [6] 22.4%

Cc1nc(N)nc2ccccc12
inactive: [1] 3.15% | [2] -25.3% | [3] -16% | [4] -5.8% | [5] -7.9% | [6] -16.1%

c1ccc(N2CCCC2(c2ccccc2)c2ccccc2)cc1
inactive: [1] 29.1% | [2] 11.3% | [3] 47.1% | [4] -11.8% | [5] 22.9% | [6] 28.4%

O=C1c2sccc2[C@H](NC(=O)C(F)(F)F)[C@@H]1Cl
inactive: [1] 4.5% | [2] 3.45% | [3] 1.1% | [4] 25.1% | [5] 7.25% | [6] 18.6%

CCCc1nc(CCC)nc(CCC)n1
inactive: [1] -13.8% | [2] -5.35% | [3] -10.2% | [4] -6.5% | [5] 5.55% | [6] -14.7%

Nc1ccc(O)c(N=Nc2ccc(S(N)(=O)=O)cc2)c1
inactive: [1] 6% | [2] 0.1% | [3] 13.6% | [4] -1.1% | [5] 18.1% | [6] 10.1%

CC(=O)OC(C(=O)Nc1ccc(Br)cc1)c1ccccc1 (configuration not stated)
inactive: [1] 4.7% | [2] -3.95% | [3] -4.75% | [4] -35.5% | [5] 11.6% | [6] -6.65%

S=C(NCc1ccco1)Nc1ccccc1Cl
inactive: [1] 5.5% | [2] -4.1% | [3] 16.2% | [4] 4.5% | [5] 4.4% | [6] 1.2%

COc1ccccc1/C=N\NC(=O)c1ccccc1O
inactive: [1] 13.2% | [2] 11.6% | [3] 11.8% | [4] 21.5% | [5] 41% | [6] 11.3%

CCCCNC(=S)N/N=C/c1ccc(OC)cc1
inactive: [1] -10.8% | [2] 1.55% | [3] -1.3% | [4] -41% | [5] -1.85% | [6] -6.45%

CN(C)/C=N/c1cc(=O)n(C)c(=O)n1C
inactive: [1] 48.2% | [2] 13.4% | [3] 1.85% | [4] 2.9% | [5] -18.1% | [6] -16.4%

CCOC(=O)c1c[nH]c2cc(Cl)ccc2c1=O
inactive: [1] 3.85% | [2] 30.5% | [3] 9.65% | [4] 7.9% | [5] 15.3% | [6] -12.9%

CCN(CC)CCN1C(=O)C(=O)N(c2cccc3ccccc23)C1=O
inactive: [1] -26.9% | [2] -15.7% | [3] -14.9% | [4] -14.2% | [5] -31.9% | [6] -10.2%

CC1=C(O[Si](C(C)C)(C(C)C)C(C)C)C2CC1(OS(=O)(=O)C(F)(F)F)[C@H]1C(=O)N(c3ccccc3)C(=O)[C@@H]21 (some centres not stated)
inactive: [1] -4.8% | [2] -11.4% | [3] 0.3% | [4] 17.4% | [5] 5.2% | [6] -20.9%

CC1CC([NH-])C([NH-])C(C)(C)C1.[Cl][Pt+2][Cl] (configuration not stated)
inactive: [1] -4.35% | [2] -4.25% | [3] -9.95% | [4] -12.2% | [5] -10.8% | [6] -49.2%

COc1cc(C)c(/C=C/C(=O)N2C(=O)OC[C@@H]2c2ccccc2)c(C)c1
inactive: [1] 4.35% | [2] -8.75% | [3] 21.1% | [4] 26.9% | [5] 19.1% | [6] 18.2%

CC(C)CNC(=S)N/N=C/C=C/c1ccc(C(C)C)cc1
inactive: [1] -18.2% | [2] -12.7% | [3] 20.3% | [4] -16.1% | [5] 53.9% | [6] 0.35%

CC1CC(C)(C)OC(c2ccc(Cl)cc2)O1 (configuration not stated)
inactive: [1] 9.35% | [2] -5.85% | [3] -9.6% | [4] -52.5% | [5] -12.4% | [6] -9.1%

c1ccc(N2CCN(c3ccccn3)CC2)nc1
inactive: [1] -2.65% | [2] -13.6% | [3] 2.5% | [4] -21.5% | [5] -13.7% | [6] -5.1%

ClC(Cl)(Cl)CC(Br)c1ccccc1 (configuration not stated)
inactive: [1] -1.55% | [2] -8.8% | [3] 7.55% | [4] -22.9% | [5] -6.9% | [6] 2.25%

O=C(CC(=O)c1ccccc1)CC(Nc1ccccc1)c1ccccc1 (configuration not stated)
inactive: [1] 58% | [2] 10% | [3] 46.1% | [4] -8.5% | [5] 7.55% | [6] 45.9%

COc1cc(/C=C(/C#N)C(N)=O)cc(OC)c1OC
inactive: [1] 15.6% | [2] 10.6% | [3] 18.9% | [4] 12.3% | [5] 11.1% | [6] 14.8%

Nc1c(N=Nc2ccc(S(=O)(=O)O)cc2)cc2c3c(cccc13)CC2
inactive: [1] 11.3% | [2] 2.35% | [3] 20.6% | [4] 8.65% | [5] -39.5% | [6] 2.4%

CCOC(=O)C(NC(=O)OCc1ccccc1)C(=O)O (configuration not stated)
inactive: [1] -22.9% | [2] -27.4% | [3] -14.3% | [4] 7.7% | [5] 5.35% | [6] -14.7%

CC1=CCC(C(C)(C)NC(=O)c2ccccc2)C/C1=N/O (configuration not stated)
inactive: [1] -56.7% | [2] -43% | [3] -60.3% | [4] -49.2% | [5] -43.7% | [6] -66.5%

O=C1NC(N2CCCC(CO)C2)=N/C1=C\c1ccccc1 (configuration not stated)
inactive: [1] -15.6% | [2] -2.85% | [3] 10% | [4] 7.6% | [5] 7.15% | [6] -33.7%

O=Cc1ccc(/C=C2\NC(=O)NC2=O)cc1
inactive: [1] -6.25% | [2] -7.9% | [3] -26.9% | [4] -0.05% | [5] -9.3% | [6] -5.55%

C=CCNC(=O)CC(C)(C)C
inactive: [1] 25.6% | [2] 12.3% | [3] 0.35% | [4] 9.3% | [5] 23.9% | [6] 20.2%

COc1ccc2ncc(C)c(CO)c2c1
inactive: [1] 3.25% | [2] -6.05% | [3] -1.65% | [4] -50.9% | [5] 0.75% | [6] -2.65%

N#CNC(=NCC1CCCO1)Nc1cccnc1 (configuration not stated)
inactive: [1] 2.9% | [2] -9.8% | [3] -26.4% | [4] -23.4% | [5] 23.9% | [6] -2.35%

CC(C)(C)OC(=O)NC(Cc1ccc(O)cc1)C(=O)N1CCCC1C(=O)O (stereo not drawn) (Boc-Tyr-Pro-OH; configuration not given here)
inactive: [1] -13% | [2] -11.3% | [3] -20.9% | [4] -10.2% | [5] -22.9% | [6] -23.1%

CN(C)c1ccc([O-])cc1.CN(C)c1ccc([O-])cc1.CN(C)c1ccc([O-])cc1.CN(C)c1ccc([O-])cc1.[Ti+4]
inactive: [1] 26.9% | [2] -19.4% | [3] 4.65% | [4] 19.3% | [5] 4.95% | [6] -2.6%

O=Cc1c2c(cc3c1CC1(C3)Cc3cc4c(c(C=O)c3C1)CCC4)CCC2
inactive: [1] -26.4% | [2] -40.1% | [3] -25.9% | [4] 3.7% | [5] 26.8% | [6] 1.35%

CCOC(=O)C(CC)N1C(=O)c2ccccc2S1(=O)=O (configuration not stated)
inactive: [1] -16.1% | [2] -10.5% | [3] -12.4% | [4] 48.2% | [5] 33.5% | [6] -12.6%

O=S(=O)(c1ccccc1)N1C[C@@H]2[C@H](C1)[C@H]1C=C[C@@H]2C1
inactive: [1] 1.95% | [2] -12.3% | [3] 13% | [4] -4.8% | [5] 42.6% | [6] -11%

Cn1c(=O)c2c(nc(C3CC3)n2C)n(C)c1=O
inactive: [1] -1.15% | [2] -0.6% | [3] 5.65% | [4] -16.6% | [5] -0.55% | [6] 12.1%
